From PubChem BioAssay AID1159580 (chemical genetic matrix, 2015)
About 2,000 (36%) of roughly 5,500 compounds were called active. Roughly 18% stayed inconclusive and do not appear here. Rule as the data show it: active = normalized growth mostly below about 0.91 (no sharp cut-off); inconclusive = no clear call, values can overlap the other calls; inactive = mostly above about 0.92. The list shows a part of the results.

Experiment: chemical genetic growth profiling, strain panel (AID 1159580);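 also: tested at 20 µM; growth read once vehicle control cultures reached saturation at 30 °C; 1 = growth at the plate median or of vehicle wells; lower values mean less growth of the strain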
Conditions: S. cerevisiae deletion strains, growth OD

Measured: normalized growth

CC(=O)OCCCCN1C(=O)c2ccccc2C1=O
inactive: locus YAL013W, strain DEP1, stronger effect = lower value 0.995 | locus YBR229C, strain ROT2, stronger effect = lower value 1 | locus YCL061C, strain MRC1, stronger effect = lower value 0.986 | locus YDL101C, strain DUN1, stronger effect = lower value 1.04 | locus YDL134C, strain PPH21, stronger effect = lower value 1 | locus YDR150W, strain NUM1, stronger effect = lower value 0.988 | locus YEL061C, strain CIN8, stronger effect = lower value 0.995 | locus YGR078C, strain PAC10, stronger effect = lower value 1.01 | locus YHR030C, strain SLT2, stronger effect = lower value 0.943 | locus YHR087W, strain rtc3, stronger effect = lower value 1.01 | locus YJL187C, strain SWE1, stronger effect = lower value 1 | locus YJR043C, strain POL32, stronger effect = lower value 0.997 | locus YJR075W, strain HOC1, stronger effect = lower value 0.977 | locus YKL190W, strain CNB1, stronger effect = lower value 0.999 | locus YLR039C, strain RIC1, stronger effect = lower value 1.02 | locus YLR058C, strain SHM2 (second series), stronger effect = lower value 0.994 | locus YLR085C, strain ARP6, stronger effect = lower value 0.967 | locus YLR262C, strain YPT6, stronger effect = lower value 1.02 | locus YML094W, strain GIM5, stronger effect = lower value 1.05 | locus YMR219W, strain ESC1, stronger effect = lower value 1 | locus YMR263W, strain SAP30, stronger effect = lower value 0.996 | locus YNL153C, strain GIM3, stronger effect = lower value 1.02 | locus YNL298W, strain CLA4 (second series), stronger effect = lower value 0.983 | locus YNL322C, strain KRE1, stronger effect = lower value 1 | locus YNR030W, strain Alg12, stronger effect = lower value 0.995 | locus YOL006C, strain TOP1, stronger effect = lower value 0.993 | locus YPL055C, strain LGE1, stronger effect = lower value 1 | locus YPL241C, strain CIN2, stronger effect = lower value 1.05 | locus YPR135W, strain CTF4, stronger effect = lower value 0.975
